Only some compounds are listed: those with a hit (about 19% of all), similar ones and a draw of the others.
IL-1B inflam inh = blocks inflammasome-driven IL-1 beta release; THP-1 LPS/ATP IL-1B secretion, AlphaLISA, 16 h; active compounds read low; activity change, % at 57.5 µM; actives 4.7% (n = 360,000); in the data active means activity change below about -50%; inconclusive means mostly about -30% to -49%; further: on the % scale 0 is the no-effect control and ±100 the full control effect
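Secreted IL-1B measured by AlphaLISA bead assay after 16 h compound exposure of THP-1 cells; compounds (final up to 57.5 uM) added 1 h before LPS (250 ng/mL) and ATP (1.25 mM) stimulation; lower signal means less secretion.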
DT40 TDP1 CPT = DT40-hTDP1 cell growth loss with CPT; chicken DT40 Tdp1-/-;hTDP1 cells + 20 nM CPT, ATP luminescence, 48 h; Potency, µM (titrated, usually from 46.2 µM), without a hit: at the highest dose activity change, negative = growth inhibition, hits mostly inhibitors; actives 12% (n = 420,000); AID 686979; further: potency means the concentration at half of the fitted maximal effect; on the % scale 0 is the no-effect control and ±100 the full control effect; nearly all actives have a fitted effect of over 55% in size
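Cell growth measured by CellTiter-Glo luminescence after a minimum 48 h, 37 C compound exposure with 20 nM CPT in Tdp1-knockout DT40 cells stably expressing hTDP1, seeded 400/well; qHTS titration format.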
TGFb inhibitor = inhibitors of TGF-b signaling. actives 1.2% (n = 410,000). HepG2 CAGA-GFP TGF-b/SMAD3 reporter, GFP fluorescence, 18 h; TGF-beta stimulated, 500 pg/mL final. Potency, µM (titrated, usually from 46.1 µM), inactives show top-dose activity, negative = inhibition, most hits filed as inhibitors; further: potency means the concentration at half of the fitted maximal effect; on the % scale 0 is the no-effect control and ±100 the full control effect; nearly all actives have a fitted effect of over 65% in size
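Smad-responsive CAGA-GFP expression was quantified in HEPG2 cells exposed to compounds and 500 pg/mL final TGF-beta for 18 h at 37 degrees C; unstimulated wells defined full inhibition.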
TDP1 inh = blocks human tyrosyl-DNA phosphodiesterase 1; recombinant TDP1, AlphaScreen DNA substrate cleavage; Potency, µM (top dose mostly 130 µM), inactives show top-dose activity change, negative = inhibition, hits mostly inhibitors; actives 0.28% (n = 350,000); AID 485290; further: potency means the concentration at half of the fitted maximal effect; on the % scale 0 is the no-effect control and ±100 the full control effect; nearly all actives have a fitted effect of over 40% in size
Target sequence (Q9NUW8 whole entry, looked up): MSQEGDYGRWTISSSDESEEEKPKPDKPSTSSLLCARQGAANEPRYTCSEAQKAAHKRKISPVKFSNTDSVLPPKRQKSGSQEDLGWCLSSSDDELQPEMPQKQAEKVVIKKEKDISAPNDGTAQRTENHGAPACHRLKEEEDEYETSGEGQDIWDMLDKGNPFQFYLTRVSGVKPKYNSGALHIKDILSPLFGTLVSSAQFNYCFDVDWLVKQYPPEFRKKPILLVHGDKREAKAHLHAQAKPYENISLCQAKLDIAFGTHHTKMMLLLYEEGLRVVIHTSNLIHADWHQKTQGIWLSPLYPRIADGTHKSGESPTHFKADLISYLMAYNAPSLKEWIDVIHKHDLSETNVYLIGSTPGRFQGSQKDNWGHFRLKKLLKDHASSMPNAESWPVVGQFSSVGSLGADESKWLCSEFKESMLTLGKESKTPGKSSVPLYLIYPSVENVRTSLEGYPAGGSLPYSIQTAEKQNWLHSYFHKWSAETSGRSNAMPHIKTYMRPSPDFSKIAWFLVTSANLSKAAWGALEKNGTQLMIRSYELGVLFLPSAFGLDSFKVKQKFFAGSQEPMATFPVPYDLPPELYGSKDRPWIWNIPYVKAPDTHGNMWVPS
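Steps: enzyme plus compound, 15 min RT; add biotin/phosphotyrosine-FITC oligonucleotide (15 nM final), react 5 min; add donor/acceptor beads (10 ug/ml final), 10 min; read AlphaScreen. Tdp1 at 1 nM final.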
DT40 TDP1 no CPT = qHTS for Inhibitors of human tyrosyl-DNA phosphodiesterase 1 (TDP1): qHTS in cells in absence of CPT | Potency, µM (titrated, usually from 46.2 µM), inactives show at the top dose activity change, negative = growth inhibition, most hits filed as inhibitors | actives 15% (n = 420,000) | DT40 Tdp1-/- hTDP1 cells, no CPT, ATP luminescence, 48 h | AID 686978, 2013; further: potency means the concentration at half of the fitted maximal effect; on the % scale 0 is the no-effect control and ±100 the full control effect; nearly all actives have a fitted effect of over 55% in size
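Cells were dispensed at 400 per well, compounds added by pin tool, plates incubated ≥48 hr at 37 °C, then CellTiter-Glo added for 30 min at room temperature before luminescence reading. Line: DT40 Tdp1-/- complemented with hTDP1; camptothecin omitted.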
HepG2 viability = counter-screen for TGF-b inhibitors: cytotoxicity in HepG2 cells | HepG2 CAGA-GFP viability, ATP luminescence, 18 h | Potency, µM (series often up to 46.1 µM), inactives show top-dose activity change, negative = cytotoxicity, most hits filed as cytotoxic | actives 0.76% (n = 410,000) | AID 588856; further: potency means the concentration at half of the fitted maximal effect
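HepG2 CAGA-GFP cells (1000/well, DMEM with 1% FBS) received compound, then TGF-beta at 500 pg/mL final, and were incubated 18 hours at 37 degrees C. Viability was read by CellTiter-Glo luminescence. Media-only wells were set as complete cell-killing and DMSO as no toxicity.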
An asterisk follows results filed as active; [ ] = dose if it differs, or a comment. Unless noted, the call rests on the fitted dose curve; in most records, active means well fitted curve in the direction sought with a large enough effect; inconclusive means small, poorly fitted or top-dose-only effect, or another doubt; inactive means no such curve, though single readings can be large; an effect the other way counts as inactive or inconclusive.

What do the screens show for `Cc1ccc(COc2ccc(/C=N/O)cc2)cc1`?
IL-1B inflam inh: -9; DT40 TDP1 CPT: -29%; TGFb inhibitor: -4%; TDP1 inh: 3%; DT40 TDP1 no CPT: inconclusive; HepG2 viability: -30%

Results for COc1ccc(N2CCN(C(=S)Nc3ccc(C)cc3C)CC2)cc1 ?
IL-1B inflam inh: inconclusive; DT40 TDP1 CPT: -25%; TGFb inhibitor: -15%; TDP1 inh: 2%; DT40 TDP1 no CPT: -7%; HepG2 viability: 6.3µM*

Results for CCCCC#Cc1nc(NC)c2ncn([C@@H]3O[C@@H](CO)[C@H](O)[C@H]3O)c2n1 ?
DT40 TDP1 CPT: -10%; TDP1 inh: 12%; DT40 TDP1 no CPT: 1%

Results for Cc1ccc(S(=O)(=O)N2CCOCC2)cc1C(=O)N(C)CCOc1ccc(Cl)cc1 ?
IL-1B inflam inh: -16; DT40 TDP1 CPT: inconclusive; TGFb inhibitor: -30%; TDP1 inh: -3%; DT40 TDP1 no CPT: 16µM*; HepG2 viability: -61%

What do the screens show for `CCOC(=O)N/N=C/c1c(C)nn(-c2ccccc2Cl)c1Cl`?
IL-1B inflam inh: -9; DT40 TDP1 CPT: inconclusive; TGFb inhibitor: 4%; TDP1 inh: 3%; DT40 TDP1 no CPT: inconclusive; HepG2 viability: -19%

How did O=C(CCNC(=O)c1ccc(Cl)cc1)NNC(=O)c1ccc(F)cc1 do in these assays?
IL-1B inflam inh: 20; DT40 TDP1 CPT: 12%; TGFb inhibitor: 0%; TDP1 inh: -3%; DT40 TDP1 no CPT: 16%; HepG2 viability: -3%

Results for COc1cc2nc(SCC(=O)Nc3ccccc3C)n3nc(CCn4c(C)nc5ccccc54)nc3c2cc1OC ?
DT40 TDP1 CPT: 2.9µM*; TGFb inhibitor: -4%; TDP1 inh: 5%; DT40 TDP1 no CPT: 3.3µM*; HepG2 viability: -4%

Results for Cc1c(C(=O)Nc2ccccc2)sc2nc(-c3ccccc3)cn12 ?
IL-1B inflam inh: inconclusive; DT40 TDP1 CPT: 18µM*; TGFb inhibitor: 4%; TDP1 inh: 2%; DT40 TDP1 no CPT: inconclusive; HepG2 viability: -30%

What do the screens show for `CN(CC(=O)Nc1c(Cl)cccc1Cl)C(=O)CNC(=O)c1ccc2ccccc2c1`?
IL-1B inflam inh: -2; DT40 TDP1 CPT: -30%; TGFb inhibitor: 0%; DT40 TDP1 no CPT: inconclusive; HepG2 viability: -5%

How did CCn1nc(C)c(/C=N/NC(=O)c2ccc3c(c2)c(C)c(C)n3Cc2ccccc2)c1C do in these assays?
IL-1B inflam inh: -3; DT40 TDP1 CPT: 10µM*; TGFb inhibitor: 23%; TDP1 inh: 12%; DT40 TDP1 no CPT: 10µM*; HepG2 viability: -31%

Results for CCN(CC)C(=O)c1cc(-c2ccc(Cl)cc2)on1 ?
DT40 TDP1 CPT: -19%; TGFb inhibitor: -22%; TDP1 inh: 4%; DT40 TDP1 no CPT: -7%; HepG2 viability: -4%

Results for Cc1cccc(OCC(=O)Nc2ccc(Cl)c(-c3nc4ccccc4[nH]3)c2)c1 ?
DT40 TDP1 CPT: inconclusive; TGFb inhibitor: inconclusive; TDP1 inh: 7%; DT40 TDP1 no CPT: inconclusive; HepG2 viability: -9%

From PubChem
